Bioassay records: PubChem, several laboratories
Hits are enriched below; roughly 4% of the tested compounds scored in any of these assays.
GDH-TPI inh – GDH-TPI coupling enzyme inhibitors, primary screen, artefact control for M. tuberculosis FBA inhibitor project, biochemical, absorbance, full deck; inhibition, % at 4.8 µM; GDH-TPI coupled enzyme counterscreen, NADH absorbance; hit rate 1.2% among 360,000; AID 588335, 2011; in the data active = inhibition above about 30%;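 note: 0% = DMSO wells and 100% = wells lacking the enzyme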
Mtb UGM inh – M. tuberculosis UGM enzyme inhibitors, primary screen, biochemical, fluorescence polarization, single point; purified UGM, fluorescence polarization probe displacement; inhibition, % at 10 µM; hit rate 0.06% among 320,000; in the data active = inhibition above about 10%, passing the limit was not always enough; inconclusive = no clear call, values can overlap the other calls
Target sequence (P9WIQ1 whole entry, looked up): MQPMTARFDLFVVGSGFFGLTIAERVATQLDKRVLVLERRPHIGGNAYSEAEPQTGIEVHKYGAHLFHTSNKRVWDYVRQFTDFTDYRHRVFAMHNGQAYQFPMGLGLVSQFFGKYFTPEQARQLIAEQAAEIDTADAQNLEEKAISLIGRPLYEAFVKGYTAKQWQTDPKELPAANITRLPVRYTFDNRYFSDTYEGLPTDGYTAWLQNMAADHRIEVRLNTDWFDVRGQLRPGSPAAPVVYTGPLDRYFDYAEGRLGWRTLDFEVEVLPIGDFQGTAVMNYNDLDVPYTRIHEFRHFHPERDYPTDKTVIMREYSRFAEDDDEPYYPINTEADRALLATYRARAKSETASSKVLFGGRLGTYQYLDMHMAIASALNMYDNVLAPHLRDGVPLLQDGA
Rv3671c protease – Rv3671c serine protease inhibitors, primary screen, biochemical, fluorescence polarization, M. tuberculosis H37Rv; P9WHR9; inhibition, % at 5.96 µM; hit rate 0.048% among 320,000; AID 2606, 2010; in the data active = inhibition above about 38%;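 note: extracellular domain of Rv3671c used as enzyme; 0% = enzyme with DMSO and 100% = no enzyme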
Mtb betalactam – beta-lactam sensitization of Mtb H37Rv, H37Rv. hit rate 0.27% among 330,000. M. tuberculosis H37Rv growth with meropenem, percent inhibition. inhibition, % at 25 µM. AID 434955, 2010;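 note: growth measured after seven days incubation then overnight dye step; 0% = bacteria only wells and 100% = bacteria with antibiotic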
Mtb FBA inh – Mtb FBA enzyme inhibitors, primary screen, biochemical, fluorescence, strain H37Rv; Fructose-bisphosphate aldolase (Mycobacterium tuberculosis (strain ATCC 25618 / H37Rv)), …; purified M. tuberculosis FBA, fluorescence read-out; inhibition, % at 1 µM; hit rate 2.3% among 360,000; AID 588726, 2011; in the data active = inhibition above about 27%;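 note: 0% = vehicle and 100% = reference inhibitor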
RecA intein inh – Mtb RecA intein splicing inhibitors, primary screen, biochemical, fluorescence, HTS; Protein RecA (Mycobacterium tuberculosis (strain ATCC 25618 / H37Rv)), P9WHJ3; cell-free RecA intein splicing; inhibition, % (no concentration beside the values); hit rate 0.75% among 290,000; AID 2221, 2009; in the data active = inhibition above about 30%; inconclusive = no clear call, values can overlap the other calls;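 note: 0% = vehicle wells and 100% = reference inhibitor control wells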
GFP chromo cs – counter-screen: blocks GFP chromophore formation, dose response, counter-screen, biochemical, fluorescence, homogeneous. cell-free GFP chromophore formation. hit rate 83% among 2,100. EC50, µM. shares compounds with RecA intein inh
An asterisk follows results filed as active; u = inconclusive; x = not tested or not shown. Unless noted, the rule behind the calls is not given here.

SMILES	GDH-TPI inh	Mtb UGM inh	Rv3671c protease	Mtb betalactam	Mtb FBA inh	RecA intein inh	GFP chromo cs
O=C(c1c[nH]c(C(=O)C(Cl)(Cl)Cl)c1)c1ccc(F)cc1Cl	4.8	-1.9	-10.5	69.8	10.4	54.3*	22.5*
Cc1nc2ccccc2c2c1C(=O)N(Cc1cccnc1)C2=O	1.4	1.9	-3.8	2.6	-0.9	53.7*	0.815*
COC(=O)C1=CN(c2ccc(Cl)cc2)C=C(C(=O)OC)C1c1ccc([N+](=O)[O-])cc1	2.1	-6.2	x	2.9	-0.7	-1.7	x
Cc1ccc2c(c1)c1c(n2CC(O)CN2CCCCCC2)CCCC1 (stereo not drawn)	1.1	-1.3	1.3	-1.8	4.0	44.2*	>38
CC1CCc2c(sc3nc(C(C)(C)C)nc(N4CCN(C(=O)CCl)CC4)c23)C1 (stereo not drawn)	1.5	0.9	-3.4	99.8	0.7	82.9*	0.958*
CC1=NN(c2ccccc2)C(=O)C1/C=C1\C(=O)NC(=O)N(c2ccc(C)c(C)c2)C1=O (stereo not drawn)	1.9	3.5	-19.7	7.1	-2.6	41.0*	15.6*
Cn1c(SCC(=O)NCC2CCCO2)ncc(C(=O)Nc2ccccc2)c1=O (stereo not drawn)	16.8	-1.1	-1.7	70.4	1.0	45.5*	>38
CC1=NN(C)C(=O)C1Cc1c(F)cccc1Cl (stereo not drawn)	-6.3	-0.1	6.8	0.2	-2.2	79.7*	16.8*
COc1ccc2oc(C)c(C(=O)c3ccc([N+](=O)[O-])cc3)c2c1	-5.2	-2.0	1.1	-0.6	-0.8	10.5	x
C[C@H]1CN([C@@H](C)CO)C(=O)CCCn2nncc2CO[C@H]1CN(C)S(=O)(=O)c1cccc(C#N)c1	3.1	x	x	x	-3.4	x	x
COC(=O)N1CCCCC1c1cc(C(=O)Nc2ccccc2Cl)no1 (stereo not drawn)	7.1	x	x	x	1.4	x	x
CC(=O)N(C1CC(C)C(C#N)(C#N)C1(C#N)C#N)N(C)C (stereo not drawn)	1.3	1.3	1.0	2.0	5.0	80.8*	18.9*
CC(=O)n1cc(N(C(=O)CCl)c2ccc(C)cc2)c2ccccc21	-5.4	-1.1	-2.5	98.8	3.0	91.2*	1.73*
O=C(O)c1ccc(NC2=C(n3nnc4ccccc43)C(=O)c3ccccc3C2=O)cc1	14.2	2.3	-108.1	1.4	-1.3	88.4*	5.58*
CSCCC(NC(=O)c1ccccc1Cl)C(=O)NCC(c1ccc(F)cc1)N1CCOCC1 (stereo not drawn)	3.5	x	x	x	0.7	x	x
COc1ccc(-c2noc(CN(C)C(=O)c3ccc4c(c3)OCO4)n2)cc1	-2.3	-0.3	3.4	6.7	-2.1	0.6	x
Fc1ccc(Sc2nc(-c3ccccc3)nnc2C(F)(F)F)cc1	-2.9	-3.2	1.5	100.1	-4.0	70.9*	0.885*
Cc1ccc(C(c2cc(Cl)c3cccnc3c2O)N2CCN(C)CC2)cc1 (stereo not drawn)	3.1	0.4	4.9	44.4	4.5	74.7*	8.65*
CCCc1noc2c1C(c1ccoc1)C(C#N)=C(N)N2 (stereo not drawn)	13.0	0.3	-3.1	-5.5	1.8	79.2*	>38
O=C(/C=C/c1ccc(F)cc1)NC(=S)Nc1ccccc1	12.4	0.4	x	2.9	-6.4	-1.2	x
CCN(CC)c1ccc2c(Cl)c(Br)c(=O)oc2c1	16.3	-0.4	-8.9	97.5	6.9	-197.7	x
Cc1ccc(-c2ccc(C3C(C#N)=C(N)Oc4n[nH]c(C)c43)o2)cc1 (stereo not drawn)	17.8	-2.7	0.4	97.5	-1.5	67.5*	36.2*
CCc1noc(C)c1C(=O)N1CCCC(Nc2cccc(F)c2)C1 (stereo not drawn)	-3.6	x	x	x	-4.0	x	x
CCc1ccc(NC(=O)C(=O)N/N=C(\C)CC(=O)Nc2ccccn2)cc1	-3.3	-0.7	-3.9	78.6	6.0	35.6*	>38
CC1=NN(c2ccccc2)C(=O)/C1=C/c1c(C)[nH]n(-c2ccc(C)cc2)c1=O	x	-2.6	7.6	-6.6	x	-0.3	x
SMILES	GDH-TPI inh	Mtb UGM inh	Rv3671c protease	Mtb betalactam	Mtb FBA inh	RecA intein inh	GFP chromo cs
CCOC(=O)N1CCC(NC(=O)c2ccc(Cl)cc2)CC1	2.4	2.3	1.8	-3.5	1.3	1.6	x
CCN(CC)Cc1c(C(=O)N/N=C(\C)c2ccncc2)nnn1-c1nonc1N	6.6	2.3	-5.0	-3.7	-0.3	3.4	x
O=c1c(Cl)nc2cc(Cl)ccc2n1CCNc1ncc(C(F)(F)F)cc1Cl	5.4	-2.4	6.4	99.5	-1.0	67.1*	0.31*
CCCc1[nH]nc2c1C(c1cn[nH]c1-c1ccc(F)cc1)C(C#N)=C(N)O2 (stereo not drawn)	11.2	-1.4	-6.9	9.1	0.1	81.2*	7.06*
Cc1nc(Nc2ccc(O)cc2)c2c3c(sc2n1)CCCC3	-0.5	1.4	3.0	-1.4	3.9	30.2*	>38
O=C(CCl)Nc1cc(-c2ccccc2)nn1-c1ccccc1	2.4	0.0	0.8	98.8	0.4	62.1*	39.8*
O=C1CC(CSc2ccc(Cl)cc2)=NN1	0.0	-1.1	-24.2	9.9	1.4	90.9*	8.78*
CC(Oc1cc2oc(=O)c3c(c2cc1Cl)CCCC3)C(=O)NCc1cccnc1 (stereo not drawn)	5.9	2.1	2.8	43.1	2.5	-1.5	x
c1ccc(-c2nc3ccccc3s2)nc1	1.2	0.6	-4.3	7.2	4.3	-0.7	x
CC(CCc1ccccc1)NC(=O)COC(=O)c1ccc(S(C)(=O)=O)c([N+](=O)[O-])c1 (stereo not drawn)	-0.3	-2.7	-35.9	11.0	1.7	55.4*	31.9*
COc1ccc(C2C(C#N)=C(N)Oc3n[nH]c(C)c32)cc1CSc1ccccn1 (stereo not drawn)	17.9	2.4	5.3	-4.2	-0.5	80.5*	17.2*
Cc1nnc(NC(=O)c2nc(S(=O)(=O)Cc3ccccc3C)ncc2Cl)s1	13.9	-1.9	-6.6	0.8	3.4	67.1*	>38
Cc1ccc(C2CC(c3cccs3)=NN2C(=O)CCl)cc1 (stereo not drawn)	12.2	3.9	1.6	99.6	2.2	82.1*	3.81*
O=C(c1cc(-c2ccncc2)nc2ccccc12)N1CCCC(C(F)(F)F)C1 (stereo not drawn)	7.3	x	x	x	-0.4	x	x
COc1ccc(N(Cc2cc(=O)[nH]c3ccccc23)C(=O)CCl)cc1	7.7	-1.3	6.7	61.4	1.4	x	15.3*
O=C(CSc1ncnc2scc(-c3ccccc3)c12)NC1CCS(=O)(=O)C1 (stereo not drawn)	4.0	-3.5	-1.2	-12.2	-0.1	x	x
Cc1ccc(OCCC(=O)OCC(=O)Nc2ccc(C)cc2Cl)cc1	2.9	1.1	-10.7	-2.5	-0.3	2.3	x
O=C(COc1ccc2ccccc2c1)N/N=C/c1ccccn1	-2.5	4.0	-1.6	-4.5	-0.1	-11.0	x
